VACV Venus inh: qHTS for Stage-Specific Inhibitors of Vaccinia Orthopoxvirus: Venus Reporter Primary qHTS | Potency, µM (top dose mostly 36.5 µM), for the others: at the top dose activity change, negative = inhibition, usual class: inhibitors | Vaccinia virus Venus reporter expression, fluorescence | actives 0.46% (n = 330,000); calls by dose curve; tested in A549 cells; also: nearly all actives have a fitted effect of over 30% in size
Lassa entry inh: qHTS for Inhibitors of binding or entry into cells for Lassa Virus; Lassa virus pseudotype entry inhibition, cell reporter; Potency, µM (top dose mostly 37.9 µM), inactives show at the top dose activity change, negative = inhibition, actives largely listed as inhibitors; actives 1.2% (n = 300,000); calls by dose curve; tested in HEK293 cells; also: nearly all actives have a fitted effect of over 50% in size
VACV mCherry inh: qHTS for Stage-Specific Inhibitors of Vaccinia Orthopoxvirus: mCherry Reporter Primary qHTS; Vaccinia virus mCherry reporter infection, fluorescence; Potency, µM (titrated, usually from 36.5 µM), for inactives: at the top dose activity change, negative = inhibition, most hits filed as inhibitors; actives 0.63% (n = 310,000); calls by dose curve; tested in A549 cells; also: nearly all actives have a fitted effect of over 35% in size
HCV inhibitor: qHTS Assay for Inhibitors of Hepatitis C Virus (HCV); actives 3.4% (n = 340,000); Potency, µM (titrated, usually from 41.8 µM), for inactives: at the highest dose activity change, negative = inhibition, hits mostly inhibitors; Huh7.5.1 HCVcc-Cre infection, luciferase reporter, 44 h; active = well fitted inhibition curve with a large enough effect; inconclusive = small, poorly fitted or top-dose-only effect, or another doubt; inactive = no such curve, though single readings can be large or run the other way
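Cells seeded at 1,000/well and cultured 4 h, then compounds added followed by HCVcc-Cre virus (~0.5 moi). After 44 h further culture, luciferase substrate was added, plates held 15 min at room temperature, and luminescence read for 15 sec.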
FMDV antiviral: High Throughput Screening for Foot and Mouth Disease Virus Antivirals; actives 1.2% (n = 410,000); AID 1159524, 2015; Potency, µM (series often up to 57.9 µM), without a hit: at the highest dose activity change, negative = inhibition, hits mostly inhibitors; FMDV antiviral cell-based qHTS; calls by dose curve; tested in HEK293T cells; also: read-out not given here; nearly all actives have a fitted effect of over 45% in size
MARV entry inh: qHTS for inhibitors of binding or entry into cells for Marburg Virus. Marburg virus pseudotyped entry inhibition, cell reporter. Potency, µM (highest dose often 37.8 µM), for the others: at the top dose activity change, negative = inhibition, most hits filed as inhibitors. actives 1.8% (n = 300,000). AID 540276, 2011; calls by dose curve; tested in HEK293 cells
* hit, by the source's call; i = inactive; ? = inconclusive; . = not tested or not shown; [ ] = remark or other dose. Only some compounds are listed: those with a hit (about 5.3% of all), similar ones and a draw of the others. % is scaled to controls: 0 for no effect and ±100 for the full control effect; potency is read from the fitted curve at half-maximal effect.

SMILES	VACV Venus inh	Lassa entry inh	VACV mCherry inh	HCV inhibitor	FMDV antiviral	MARV entry inh
Cc1cc(/C=N/n2cnnc2)c(C)n1-c1ccc(Cl)cc1	-8%	-20%	i	10%	0%	?
CCC(C)NC(=O)Cn1c(=O)n(-c2ccc(OC)c(OC)c2)c(=O)c2ccccc21 (centres undefined)	15%	0%[46.1 µM]	8%	.	-3%	2%[46.1 µM]
COc1ccc(N2CCN(C(c3ccccc3)c3nnnn3Cc3ccccc3)CC2)cc1 (centres undefined)	-21%	.	-16%	.	.	.
CN1CCN(c2ccccc2NC(=O)c2ccc(-c3ccc(Cl)cc3Cl)o2)CC1	.	?	.	10µM*	?	?
CC(C)(C)N(Cc1ccc2c(c1)OCO2)C(=O)/C=C\S(=O)c1ccccc1 (centres undefined)	14µM*	?	8.9µM*	11µM*	-22%	?
O=C(C[n+]1ccc(/C=C/c2c[nH]c3ccccc23)c2ccccc21)c1ccccc1	-4%	.	-14%	.	.	.
CC1(C)CC(=O)C2=C(C1)OC1=C(C(=O)CC(C)(C)C1)C2c1ccc(O)cc1O	.	-87%	.	?	6.3µM*	?
CC(=O)N1c2ccc(S(=O)(=O)NCC3CCC(C(=O)Nc4ccc(C)cc4)CC3)cc2CC1C (centres undefined)	-23%	1%[46.1 µM]	-13%	.	?	.
CN(c1ccccc1)S(=O)(=O)c1cccc(NC(=O)CN2C(=O)NC3(CCCC3)C2=O)c1	-26%	-8%	-10%	2.8µM*	-12%	-1%
COc1ccc2c(c1)[C@H]1[C@H](CO2)[C@H](c2ccccc2)[C@]2(C)C(=O)Nc3cc(OC)c(OC)cc3C(=O)N12	?	.	?	10µM*	-29%	.
COC(=O)c1nc2n(n1)C(c1cccc(Cl)c1)C(C(=O)Nc1ccccc1OC)=C(C)N2 (centres undefined)	-6%	-4%[46.1 µM]	-9%	.	-22%	?
NC(=O)C1=CC2C3C=CC2(O)C(=O)OC3O1 (centres undefined)	-14%	7.1µM*	-11%	8.9µM*	?	?
Cc1cc(N2CCN(S(=O)(=O)c3ccc(Cl)c(Cl)c3)CC2)c2ccccc2n1	.	.	.	11µM*	?	.
CCOC(=O)C1CCCN(C(=O)c2ccc3oc(Cc4ccccc4)nc3c2)C1 (centres undefined)	.	.	.	-9%	40%	.
CS(=O)(=O)c1ccccc1-c1nc(-c2ccc([N+](=O)[O-])cc2)no1	-10%	9%	-3%	-7%	-4%	2%[46.1 µM]
O=S(=O)(Nc1cc(S(=O)(=O)N2CCOCC2)ccc1NCC1CCCO1)c1ccc(F)cc1 (centres undefined)	?	-3%	2.2µM*	9%	40%	?
Cc1ccc(NC2=C/C(=N/S(=O)(=O)c3cccs3)c3ccccc3C2=O)cc1C	-12%	4%	i	8%	-18%	-7%
CC(C)Nc1nc(Cl)nc(N(C#N)CN2C(=O)c3ccccc3C2=O)n1	?	?	?	?	?	2.5µM*
O=c1[nH]c(SCc2nc3c(cnn3-c3ccccc3)c(=O)[nH]2)nc2ccccc12	-2%	0.71µM*	.	?	9%	1µM*
COc1cc(SC)ccc1C(=O)Nc1ncc(C)s1	.	?	.	?	10µM*	1.5µM*
COc1ccccc1C(CC(=O)Nc1ccc(Cl)cc1)c1ccc(OC(C)C)cc1 (centres undefined)	-15%	-23%	-12%	?	-13%	?
CCC(Oc1nc2ccccc2nc1-c1ccccc1NC(C)=O)C(=O)c1ccccc1 (centres undefined)	-10%	18µM*	-14%	-28%	-15%	-8%
Cc1cc(C)n(-c2ccc(C(=O)Nc3cccc(S(=O)(=O)N(C)C)c3)cc2)n1	-26%	?	-17%	5µM*	22µM*	?
FC(F)Oc1ccc(NC(=S)NCc2ccccc2)cc1Cl	.	-15%	.	13µM*	-17%	12%
CCCCOn1c(C)c(C(C)=O)c2c3no[n+]([O-])c3ccc21	2%	6%	-12%	-10%	-16%	-18%[46.1 µM]
SMILES	VACV Venus inh	Lassa entry inh	VACV mCherry inh	HCV inhibitor	FMDV antiviral	MARV entry inh
CN1C(=O)C2(OCC(COc3ccc(Cl)cc3)O2)c2ccccc21 (centres undefined)	-18%	-23%	i	-23%	.	?
CCC1CN(CCC(=O)N2CCN(c3ncccn3)CC2)Cc2cc(OC)ccc2O1 (centres undefined)	0%	.	-15%	.	-19%	.
Cc1ccc(S(=O)(=O)C=CS(=O)(=O)c2ccc(C)cc2)cc1	-21%	.	?	.	?	.
CN(C)C(=O)c1ccc(-c2cc3onc(-c4ccccc4)c3c(=O)n2C)cc1	?	.	-7%	3.5µM*	-11%	.
Cc1ccc([N+](=O)[O-])cc1N=Nc1c(-c2ccc([N+](=O)[O-])cc2)[nH]n(C(N)=S)c1=O	.	.	.	7.9µM*	2.5µM*	.
COc1ccc(NC(=O)c2c(C)oc3ccc(O)c(CN4CCN(Cc5ccccc5)CC4)c23)cc1Cl	-25%	7.9µM*	-11%	.	-19%	?

Screening data from PubChem BioAssay.
